Screening data deposited in PubChem BioAssay by The Scripps Research Institute Molecular Screening Center.
PLCg1 inh: blocks human PLC-gamma1 enzyme activity. P19174. purified PLC-gamma1, fluorogenic substrate, fluorescence. inhibition, % at 12.2 µM. 370,000 tested, 0.84% active. AID 720700; in the data active = inhibition above about 9.5%
ADAM10 inh: inhibits human ADAM10; AID 720582; inhibition, % at 7 µM; O14672; recombinant ADAM10, EDANS/DABCYL FRET peptide cleavage, 3 h; 370,000 tested, 0.62% active;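 active = inhibition above a per-campaign cutoff equal to the mean of compounds falling between control-based bounds plus 3 SD, cut at about 20% in these data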
Target sequence (O14672 214-748 limits assumed): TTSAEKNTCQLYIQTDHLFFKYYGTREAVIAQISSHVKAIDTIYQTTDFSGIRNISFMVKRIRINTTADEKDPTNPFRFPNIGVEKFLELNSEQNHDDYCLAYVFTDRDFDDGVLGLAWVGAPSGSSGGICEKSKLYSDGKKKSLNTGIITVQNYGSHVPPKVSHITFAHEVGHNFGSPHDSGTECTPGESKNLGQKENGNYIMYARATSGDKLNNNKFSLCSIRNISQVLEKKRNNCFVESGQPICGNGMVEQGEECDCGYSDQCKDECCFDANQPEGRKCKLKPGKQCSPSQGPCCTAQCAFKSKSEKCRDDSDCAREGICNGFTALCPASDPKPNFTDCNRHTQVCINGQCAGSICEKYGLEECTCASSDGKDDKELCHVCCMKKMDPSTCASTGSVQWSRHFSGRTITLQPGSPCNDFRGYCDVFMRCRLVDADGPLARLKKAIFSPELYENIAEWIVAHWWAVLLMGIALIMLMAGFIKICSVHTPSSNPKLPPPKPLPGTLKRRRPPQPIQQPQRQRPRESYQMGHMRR
ADAM17 inh: ADAM17 inhibition, QFRET primary screen. AID 720648. 370,000 tested, 0.83% active. recombinant ADAM17, EDANS/DABCYL FRET peptide cleavage. P78536. inhibition, % at 6.95 µM;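 active = inhibition above the mean of compounds lying between control limits plus 3 SD, set per campaign, cut at about 8.5% in these data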
proKLK7 act: activators of human kallikrein-7 zymogen; purified proKLK7, EDANS-DABCYL substrate fluorescence; 100% is mature enzyme control, 0% vehicle; 370,000 tested, 0.9% active; P49862; activation, % at 7 µM;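 active = activation above the mean of all tested compounds plus 3 SD, computed per campaign excluding outliers beyond control limits, cut at about 13% in these data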
PLCb3 inh: inhibitors of human phospholipase C beta3 | Purified PLC-beta3, fluorogenic substrate, fluorescence | Q01970 | inhibition, % at 12.2 µM | 370,000 tested, 0.18% active; in the data active = inhibition above about 11%
ADAM10 confirm: confirmation of inhibitors of human ADAM10; shares compounds with ADAM10 inh; ADAM10 QFRET peptide cleavage, EDANS fluorescence; inhibition, % at 6.95 µM; 2,100 tested, 1% active; AID 743208;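 active = inhibition above about 20% chosen separately for each screening run, limit read from the data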
ADAM17 counter: ADAM17 inhibition, counter-screen for ADAM10 exosite hits. shares compounds with ADAM10 inh. ADAM17 QFRET peptide cleavage, EDANS fluorescence. inhibition, % at 6.95 µM. 2,100 tested, 0.5% active. AID 743214;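 active = mean triplicate inhibition above the solvent-only control wells' mean plus 3 SD, cut at about 12% in these data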
ADAM10 counter: inhibits human ADAM10 in ADAM17 exosite counter-screen | inhibition, % at 6.95 µM | shares compounds with ADAM17 inh | AID 743256 | recombinant ADAM10, EDANS/DABCYL FRET peptide cleavage, 3 h | 2,900 tested, 47% active;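 active = mean inhibition over the triplicate runs exceeds the activity threshold set in the earlier primary screen, cut at about 20% in these data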
ADAM17 confirm: human ADAM17 inhibition, confirmation. shares compounds with ADAM17 inh. recombinant ADAM17, EDANS/DABCYL QFRET peptide cleavage. inhibition, % at 6.95 µM. 2,900 tested, 65% active. AID 743257;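 active = mean inhibition across replicates above the hit cutoff set in the primary screen, cut at about 8.5% in these data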
Numbers stand for hits; n = inactive; x = no result given. In the library only some 2.9% were active in any assay of this set; here they are far more common.

SMILES	PLCg1 inh	ADAM10 inh	ADAM17 inh	proKLK7 act	PLCb3 inh	ADAM10 confirm	ADAM17 counter	ADAM10 counter	ADAM17 confirm
CCc1nnc(NC(=O)C2CC(=O)N(C3CCCCC3)C2)s1 (stereo unspecified)	n	n	n	n	n	x	x	x	x
CC1CN(c2ccc([N+](=O)[O-])c(NCCOc3ccc(Cl)cc3)c2)CC(C)N1 (stereo unspecified)	n	n	n	n	n	x	x	x	x
O=C1OCCN1C(=O)[C@H]1[C@H](c2ccc([N+](=O)[O-])cc2)C(c2ccc(F)cc2)=NN1c1ccc(Br)cc1	n	22.1	9.2	n	n	n	n	20.3	12.8
CCCSc1nc2cc(OC)c(OC)cc2c(=N)n1CCCN1CCOCC1	n	n	n	n	n	x	x	x	x
COc1cc(C=Nc2cccc(C)c2)c(O)c([N+](=O)[O-])c1	n	n	n	n	n	x	x	x	x
CCCCCCCCNS(=O)(=O)/C=C/c1ccccc1CNC(=O)OC(C)(C)C	n	21	11	n	n	n	n	31	15
CCC[C@H]1CN(c2ccc(Br)cc2)C(=O)[C@@H]1CC(=O)Nc1ccccc1	n	24.3	18.2	n	n	n	n	19.8	n
Cc1ccc(N2CC(C(=O)N3CCN(c4ccccn4)CC3)CC2=O)cc1 (stereo unspecified)	n	n	n	n	n	x	x	x	x
CC(C)NC(=O)c1ccccc1NS(=O)(=O)c1ccc(Br)s1	n	n	n	n	n	x	x	x	x
COc1ccc(C(C(=O)NC(C)(C)C)N(C(=O)CCC(=O)Nc2cc(C)on2)c2ccc3c(c2)OCCO3)cc1 (stereo unspecified)	n	n	n	n	n	x	x	x	x
CC1(C(=O)NS(=O)(=O)c2ccccc2Cl)CCN1C(=O)Cc1ccccc1 (stereo unspecified)	n	n	n	n	n	x	x	x	x
O=C(Nc1ccccc1C(F)(F)F)c1cccnc1	n	n	n	n	n	x	x	x	x
O=[N+]([O-])c1cc(S(=O)(=O)Nc2ccccc2)ccc1N1CCN(c2ccccc2)CC1	n	24.0	11.1	n	n	n	n	38.3	20.8
CCCCC(=O)NC(=S)Nc1ccc(S(=O)(=O)N2CCCC2)cc1	n	72	n	n	n	n	n	x	x
CN(c1ccccc1)S(=O)(=O)c1cccc(NC(=O)CSc2ncc(C(F)(F)F)cc2Cl)c1	n	19.8	10.0	n	n	n	n	26.5	10.3
COc1ccc(NC(=O)CC2C(=O)N(C)C(=S)N2CCc2ccc(F)cc2)cc1 (stereo unspecified)	n	21	12	n	n	n	n	25	14
Cc1ccc(S(=O)(=O)N(CCCO)CC(O)CON=C2c3ccccc3-c3ccccc32)cc1 (stereo unspecified)	n	34.6	18.8	n	n	n	n	n	12.0
O=C(Nc1ccccc1)C1=C[C@@H](c2ccc(C(F)(F)F)cc2)C[C@@H](OCc2ccc(CO)cc2)O1	n	27	11	n	n	n	n	n	10
CC(C)(C)OC(=O)N1CCC(NC(=O)c2nc[nH]c2C(=O)NCC(=O)OCc2ccccc2)CC1	n	23	8.7	n	n	n	n	n	n
O=C1[C@H]2[C@@H](c3ccc(C(F)(F)F)cc3)N[C@]3(CCCN(Cc4ccc(C(F)(F)F)cc4)C3=O)[C@H]2C(=O)N1Cc1ccccc1	n	31	13	n	n	n	n	41	24
COC(=O)C1=C(C)N(CC(C)C)C(=S)NC1c1ccc(Cl)cc1 (stereo unspecified)	n	n	n	n	n	x	x	x	x
COc1cccc(/C=N/NC(=O)CC2C(=O)NN=C2C)c1OC (stereo unspecified)	n	n	n	n	n	x	x	x	x
CC(C)n1nc(C(=O)Oc2ccc(Cl)cc2)c2ccccc2c1=O	n	n	n	n	n	x	x	x	x
COc1ccc(NC(=O)c2cccs2)cc1	n	n	n	n	n	x	x	x	x
O=C(O)c1nn(CCOc2cccc(Br)c2)c(=O)c2ccccc12	n	21.2	11.0	n	n	n	n	n	n
SMILES	PLCg1 inh	ADAM10 inh	ADAM17 inh	proKLK7 act	PLCb3 inh	ADAM10 confirm	ADAM17 counter	ADAM10 counter	ADAM17 confirm
O=[N+]([O-])c1ncn(Cc2c(Cl)cccc2Cl)n1	n	n	n	n	n	x	x	x	x
c1ccc(OCCCn2nnc(-c3ccc(N4CCOCC4)cc3)n2)cc1	n	n	n	n	n	x	x	x	x
CC1(Cc2ccc(C(F)(F)F)o2)C(=O)Nc2cc(-c3ccc(F)cc3F)ccc21 (stereo unspecified)	n	45	13	n	n	n	n	44	24
Oc1ccc(Cl)cc1-c1cc(-c2cccc(Br)c2)n[nH]1	n	24.9	10.4	n	n	n	n	31.3	17.5
O=C(CN1CCCC1)NC1C2CC3CC(C2)CC1C3 (stereo unspecified)	n	n	n	n	n	x	x	x	x
CCOc1ccc(-n2c(SCC(=O)Nc3ccc(S(=O)(=O)Nc4nccs4)cc3)nnc2-c2ccc(C(C)(C)C)cc2)cc1	n	21.9	12.4	n	n	n	n	39.9	20.9
O=C(CNC(=S)N(Cc1ccccc1)Cc1ccccc1F)NCCc1ccc(Cl)cc1	n	23.9	10.4	n	n	n	n	21.3	14.3
CN(C)CCCn1c(SCC(=O)Nc2nc(-c3cccc(Br)c3)cs2)nc2ccccc2c1=O	n	n	n	n	n	x	x	x	x
COc1cc2c(cc1NC(=O)C(C)Sc1ccc(NC(C)=O)cc1)oc1ccccc12 (stereo unspecified)	n	47	22	n	n	n	n	32	18
CCOC(=O)Nc1n[nH]c(NC(=O)OCC)c1[N+](=O)[O-]	n	n	n	n	n	x	x	x	x
Cc1ccc(C)c(C(=O)COC(=O)CCCC(=O)Nc2cc(C(F)(F)F)ccc2Cl)c1	n	20	9.8	n	n	n	n	25	11
Cc1ccc(C)c(OCc2cc(C(=O)NC(c3ccccn3)C(F)(F)F)no2)c1 (stereo unspecified)	n	21	n	n	n	n	n	x	x
COc1ccc(/C=N/NC(=O)c2ccccc2[N+](=O)[O-])cc1CN1CCc2cc(OC)c(OC)cc2C1C (stereo unspecified)	n	n	n	n	n	x	x	x	x
